According to PubChem BioAssay (NCATS):
Records with an inconclusive call do not appear. The source made the active and inactive calls. Unless noted, calls come from the whole dose curve; as a rule, active = well fitted curve in the direction sought with a large enough effect; inconclusive = small, poorly fitted or top-dose-only effect, or another doubt; inactive = no such curve, though single readings can be large; an effect the other way counts as inactive or inconclusive.

Key:
[1] = Cytometric Cell-Based qHTS for Inhibitors of the mTORC1 Signaling Pathway in MEF (Tsc2-/-, p53-/-) Cells (AID 2660);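 note: Tsc2 and p53 null MEFs carrying empty vector with compound for 24 h; percent of cells above a phospho-rpS6 to PI ratio cutoff in each well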
Method in brief: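 Cells are plated, treated with compound for 24 hrs at 37 degree Celsius, then fixed, blocked and immunostained for phospho-rpS6 Ser235/236. Propidium iodide counterstain follows. Per-well % positive cells is derived from the PI-normalized phospho-S6 signal.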

[2] = High Content Imaging Cell-Based qHTS for Inhibitors of the mTORC1 Signaling Pathway in MEF (Tsc2-/-, p53-/-) Cells (AID 2666); conditions: at 38.3 µM (top of the series);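 note: percent of cells scored positive for phospho-rpS6 Ser235/236 immunostaining by imaging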
Method in brief: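 Cells were plated, dosed with compound after 24 hrs, and incubated another 24 hrs at 37 degree Celsius. Fixed cells were immunostained for phospho-rpS6 Ser235/236 and counterstained, and the normalized signal was scored as % active cells against rapamycin and DMSO controls.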

[3] = High Content Imaging Cell-Based qHTS for Inhibitors of the mTORC1 Signaling Pathway in MEF Cells (AID 2667);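 note: Tsc2-/- p53-/- MEFs stably re-expressing wild-type Tsc2 exposed 24 h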
Method in brief: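 Immunofluorescence for rpS6 phosphorylation in MEFs of Tsc2-/-, p53-/- background rescued with WT Tsc2. Compound exposure lasted 24 hrs. Inhibition was scored against rapamycin-treated control wells.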

[4] = Cytometry Cell-Based qHTS for Inhibitors of the mTORC1 Signaling Pathway in MEF cells (AID 2668);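 note: Tsc2-/- p53-/- mouse embryonic fibroblasts stably re-expressing wild-type Tsc2; percent cells positive for phospho-rpS6 Ser235/236 relative to propidium iodide stain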
Method in brief: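 MEFs (Tsc2-/-, p53-/- stably expressing WT Tsc2) treated 24 h at 37 degree Celsius, fixed, stained with Alexa-488 anti-phospho-rpS6 Ser235/236 and propidium iodide; Acumen laser scanning. Reported as % positive cells, phospho-S6 normalized to PI.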

[5] = target: Ubiquitin carboxyl-terminal hydrolase 2 (Homo sapiens) (UniProt O75604); test: qHTS Validation Assay for Inhibitors of Ubiquitin-specific Protease USP2a Using CHOP2 as the Reporter (AID 463106)
Method in brief: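 10nM USP2 core + cpd, 30min RT; add 25nM Ub-CHOP2/25nM substrate; 60min RT; FI 485/531nm. Buffer Tris pH 8.0, CaCl2, BME, CHAPS. Norm. to NEM = 100% inhibition; time-zero read flags fluorescent artifacts.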

[6] = target: DNA polymerase III PolC-type (Bacillus subtilis (strain 168)) (UniProt P13267); test: qHTS Validation Assay for the Inhibitors of DNA Replication in Gram-Positive Bacteria (AID 485295);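 note: reconstituted holoenzyme with PolC plus beta clamp SSB and primase; PicoGreen fluorescence of double-stranded DNA made on primed circular M13 template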
Experimental: B Subtilis DNA polymerase III holoenzyme complex was assayed for DNA production by fluorescent detection of the double-stranded DNA product with PicoGreen dye. The holoenzyme complex was reconstituted from the following purified protein components: DNA Polymerase III, beta subunit processivity factor, SSB single-stranded DNA binding protein, and Primase. Single-stranded, circular M13Gori was used as a substrate with dNTPs and NTPs also supplied to the substrate reagent. Compounds from the NCGC collection were incubated with the holoenzyme mixture for […] at room temperature to allow binding to occur, and then the reaction was started by the addition of substrate. After 30 min incubation at room temperature, PicoGreen solution containing EDTA was added to stop the reaction and to visualize the double-stranded DNA produced. Reaction progress was measured in a ViewLux CCD imager in fluorescence intensity mode by using 480 nm excitation and 540 nm emission filter set.
1. Thaw screening compounds.
2. Label assay plates. Prepare pipette tips, reagent reservoirs, buffers and controls.
1. Thaw Enzymes, DNA template, Nucleotides and PicoGreen dye concentrate. Thawed enzymes are stable on ice for ~1
week. Other thawed components are stable indefinitely.
2. Prepare sufficient quantities of Enzyme, Substrate and PicoGreen Quench mixes (according to Table II). For the number of
compound plates being screened.
3. Ensure that the tip wash station reservoirs have clean water and turn on recirculating chiller so that the chilled deck position
1. Load 2 uL of EDTA controls (250 mM, Background, 100 % inhibition) and 2 uL of DMSO controls (Negative control, 0%
inhibition) in the screening plates (flat-bottomed black 384-well polypropylene, Greiner Bio-one).
2. Place Enzyme mix reservoir on the chiller position of the liquid handler deck. Make sure that chiller will maintain
temperature of Enzyme mix at 4degC. Substrate mix and PicoGreen Quench can be stored at room temp.
3. Program liquid handling robotics to dispense 18 uL of Enzyme mix into assay plates. Wash tips.
4. Aspirate and dispense 2 uL of compound from compound plates, mix and Incubate at room temperature for 10 minutes.
5. Aspirate 5 ul of Substrate mix, dispense into assay plates and mix by pipetting. Wash tips.
6. Incubate at room temperature (21 +/- 1 deg C) for 20 minutes.
7. Quench reactions by addition of 25 uL PicoGreen Quench mix and mix by pipetting (using HTS robotics or bulk reagent
dispenser such as a Multidrop or uFill). Keep plates in the dark or stacked until ready to read fluorescence.
8. Read fluorescence intensity of plates on plate reader using "Fluorescein (Ex 485 nm/ Em 535 nm, 0.1s)" setting.

[7] = target: Tumor susceptibility gene 101 protein (Homo sapiens) (UniProt Q99816); test: qHTS Validation Assay for Iinhibitors of HIV-1 Budding by Blocking the Interaction of PTAP/TSG101 (AID 485342; calls by dose curve)
Method in brief: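 Tsg101 binding domain (10 uM) with FITC-labeled PTAP peptide (50 nM) in HEPES pH 7.5 buffer, 20 min at r.t. with compounds. Binding measured by fluorescence polarization.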

[8] = target: ATP-dependent DNA helicase Q1 (Homo sapiens) (UniProt P46063); test: qHTS Validation Assay for Inhibitors of RecQ-Like Dna Helicase 1 (RECQ1) (AID 2353)
Method in brief: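 50 nM RECQ1T1 preincubated 15 min with compound in Tris pH 8.0 buffer with MgCl2, DTT, Tween-20 and 2.5 ug/ml poly(dI-dC); started with 200 nM TAMRA/BHQ-2 forked duplex and 2 mM ATP. Unwinding read as fluorescence (525/598 nm), two reads 2 h apart.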

[9] = target: RecQ-like DNA helicase BLM (Homo sapiens) (UniProt P54132); test: qHTS Validation Assay for Inhibitors of Bloom's syndrome helicase (BLM) (AID 2364)
Method in brief: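 Forked 20-bp duplex substrate (200 nM, TAMRA/BHQ-2) plus 2 mM ATP added after 15 min compound preincubation with 50 nM enzyme, pH 8.0, poly(dI-dC) 2.5 ug/ml. Strand separation followed by fluorescence (525/598 nm) over 2 h, normalized to enzyme-free and DMSO controls.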

[10] = Validation screen for small molecules that induce DNA re-replication in MCF 10A normal breast cells (AID 463097); note: nearly all actives have a fitted effect of over 60% in size
Method in brief: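 MCF 10A cells exposed to compound 48 hr at 37 C, 5% CO2, then Hoechst-stained 40 min. Laser-scanning imaging of nuclear DNA content (405 nm ex, 500-530 nm em); re-replication scored as rise in nuclei with elevated fluorescence intensity.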

Measured: outcome

Sequence of DNA polymerase III PolC-type (Bacillus subtilis (strain 168)) (P13267 whole entry, looked up): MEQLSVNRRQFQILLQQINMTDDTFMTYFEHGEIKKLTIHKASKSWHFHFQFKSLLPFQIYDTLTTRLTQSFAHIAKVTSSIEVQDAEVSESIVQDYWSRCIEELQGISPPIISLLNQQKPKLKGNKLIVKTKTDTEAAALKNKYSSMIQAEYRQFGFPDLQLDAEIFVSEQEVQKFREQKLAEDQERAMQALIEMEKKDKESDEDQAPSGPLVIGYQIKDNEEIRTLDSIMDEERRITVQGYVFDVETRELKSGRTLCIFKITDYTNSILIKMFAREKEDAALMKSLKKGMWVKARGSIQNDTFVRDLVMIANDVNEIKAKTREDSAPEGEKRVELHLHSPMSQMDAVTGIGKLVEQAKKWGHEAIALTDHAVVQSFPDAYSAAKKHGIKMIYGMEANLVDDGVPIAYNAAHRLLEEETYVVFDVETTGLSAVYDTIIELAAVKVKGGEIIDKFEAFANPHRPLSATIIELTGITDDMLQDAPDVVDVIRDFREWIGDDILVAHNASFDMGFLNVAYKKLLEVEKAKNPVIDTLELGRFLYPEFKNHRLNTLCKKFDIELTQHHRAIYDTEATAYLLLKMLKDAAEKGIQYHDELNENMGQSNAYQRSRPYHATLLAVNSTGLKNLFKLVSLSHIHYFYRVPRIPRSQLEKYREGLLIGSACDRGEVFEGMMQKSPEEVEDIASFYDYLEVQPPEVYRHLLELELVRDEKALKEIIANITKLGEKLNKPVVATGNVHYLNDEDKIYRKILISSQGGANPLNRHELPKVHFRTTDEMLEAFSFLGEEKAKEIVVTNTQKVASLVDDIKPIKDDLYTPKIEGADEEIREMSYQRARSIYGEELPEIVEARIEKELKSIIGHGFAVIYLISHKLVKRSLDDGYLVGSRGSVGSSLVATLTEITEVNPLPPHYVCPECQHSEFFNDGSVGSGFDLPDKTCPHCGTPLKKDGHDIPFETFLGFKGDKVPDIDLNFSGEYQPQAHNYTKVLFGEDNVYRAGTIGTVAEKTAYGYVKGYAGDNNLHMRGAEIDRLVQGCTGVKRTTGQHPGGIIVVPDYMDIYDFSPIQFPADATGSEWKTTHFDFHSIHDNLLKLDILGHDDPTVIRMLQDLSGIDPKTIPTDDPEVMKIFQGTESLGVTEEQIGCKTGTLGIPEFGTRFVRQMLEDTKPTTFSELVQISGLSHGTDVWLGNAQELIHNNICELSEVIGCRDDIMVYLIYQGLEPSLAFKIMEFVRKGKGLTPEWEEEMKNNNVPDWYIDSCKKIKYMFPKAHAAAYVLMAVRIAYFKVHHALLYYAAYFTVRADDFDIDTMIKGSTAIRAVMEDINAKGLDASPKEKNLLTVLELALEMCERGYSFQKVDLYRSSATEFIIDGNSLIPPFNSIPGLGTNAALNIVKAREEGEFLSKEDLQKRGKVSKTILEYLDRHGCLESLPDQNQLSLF
Sequence of Tumor susceptibility gene 101 protein (Homo sapiens) (Q99816 whole entry, looked up, the tested form may be a part): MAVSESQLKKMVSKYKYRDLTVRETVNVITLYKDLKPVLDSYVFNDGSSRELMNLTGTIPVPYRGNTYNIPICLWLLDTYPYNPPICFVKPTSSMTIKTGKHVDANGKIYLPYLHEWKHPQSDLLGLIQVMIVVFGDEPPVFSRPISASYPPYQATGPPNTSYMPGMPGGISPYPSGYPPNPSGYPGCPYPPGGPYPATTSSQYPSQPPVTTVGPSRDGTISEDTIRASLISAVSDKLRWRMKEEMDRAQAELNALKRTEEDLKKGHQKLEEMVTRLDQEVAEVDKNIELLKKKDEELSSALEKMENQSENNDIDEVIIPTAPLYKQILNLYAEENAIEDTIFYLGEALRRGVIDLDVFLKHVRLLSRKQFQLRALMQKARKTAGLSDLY
Sequence of Ubiquitin carboxyl-terminal hydrolase 2 (Homo sapiens) (O75604 whole entry, looked up): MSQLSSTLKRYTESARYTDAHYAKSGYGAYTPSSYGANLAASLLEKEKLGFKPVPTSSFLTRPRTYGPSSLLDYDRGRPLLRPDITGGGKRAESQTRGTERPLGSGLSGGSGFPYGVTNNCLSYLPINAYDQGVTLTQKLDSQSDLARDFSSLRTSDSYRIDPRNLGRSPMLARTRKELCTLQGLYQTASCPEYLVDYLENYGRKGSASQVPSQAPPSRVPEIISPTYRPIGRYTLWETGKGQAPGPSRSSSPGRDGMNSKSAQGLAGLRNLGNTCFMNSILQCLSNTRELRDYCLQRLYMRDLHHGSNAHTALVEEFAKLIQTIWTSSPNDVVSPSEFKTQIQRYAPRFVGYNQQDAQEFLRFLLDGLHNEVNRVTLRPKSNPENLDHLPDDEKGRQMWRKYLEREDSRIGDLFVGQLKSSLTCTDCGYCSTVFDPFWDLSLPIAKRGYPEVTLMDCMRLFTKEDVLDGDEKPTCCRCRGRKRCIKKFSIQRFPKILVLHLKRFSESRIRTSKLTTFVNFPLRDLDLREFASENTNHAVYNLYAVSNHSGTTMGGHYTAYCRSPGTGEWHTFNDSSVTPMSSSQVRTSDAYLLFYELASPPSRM
Sequence of RecQ-like DNA helicase BLM (Homo sapiens) (P54132 whole entry, looked up): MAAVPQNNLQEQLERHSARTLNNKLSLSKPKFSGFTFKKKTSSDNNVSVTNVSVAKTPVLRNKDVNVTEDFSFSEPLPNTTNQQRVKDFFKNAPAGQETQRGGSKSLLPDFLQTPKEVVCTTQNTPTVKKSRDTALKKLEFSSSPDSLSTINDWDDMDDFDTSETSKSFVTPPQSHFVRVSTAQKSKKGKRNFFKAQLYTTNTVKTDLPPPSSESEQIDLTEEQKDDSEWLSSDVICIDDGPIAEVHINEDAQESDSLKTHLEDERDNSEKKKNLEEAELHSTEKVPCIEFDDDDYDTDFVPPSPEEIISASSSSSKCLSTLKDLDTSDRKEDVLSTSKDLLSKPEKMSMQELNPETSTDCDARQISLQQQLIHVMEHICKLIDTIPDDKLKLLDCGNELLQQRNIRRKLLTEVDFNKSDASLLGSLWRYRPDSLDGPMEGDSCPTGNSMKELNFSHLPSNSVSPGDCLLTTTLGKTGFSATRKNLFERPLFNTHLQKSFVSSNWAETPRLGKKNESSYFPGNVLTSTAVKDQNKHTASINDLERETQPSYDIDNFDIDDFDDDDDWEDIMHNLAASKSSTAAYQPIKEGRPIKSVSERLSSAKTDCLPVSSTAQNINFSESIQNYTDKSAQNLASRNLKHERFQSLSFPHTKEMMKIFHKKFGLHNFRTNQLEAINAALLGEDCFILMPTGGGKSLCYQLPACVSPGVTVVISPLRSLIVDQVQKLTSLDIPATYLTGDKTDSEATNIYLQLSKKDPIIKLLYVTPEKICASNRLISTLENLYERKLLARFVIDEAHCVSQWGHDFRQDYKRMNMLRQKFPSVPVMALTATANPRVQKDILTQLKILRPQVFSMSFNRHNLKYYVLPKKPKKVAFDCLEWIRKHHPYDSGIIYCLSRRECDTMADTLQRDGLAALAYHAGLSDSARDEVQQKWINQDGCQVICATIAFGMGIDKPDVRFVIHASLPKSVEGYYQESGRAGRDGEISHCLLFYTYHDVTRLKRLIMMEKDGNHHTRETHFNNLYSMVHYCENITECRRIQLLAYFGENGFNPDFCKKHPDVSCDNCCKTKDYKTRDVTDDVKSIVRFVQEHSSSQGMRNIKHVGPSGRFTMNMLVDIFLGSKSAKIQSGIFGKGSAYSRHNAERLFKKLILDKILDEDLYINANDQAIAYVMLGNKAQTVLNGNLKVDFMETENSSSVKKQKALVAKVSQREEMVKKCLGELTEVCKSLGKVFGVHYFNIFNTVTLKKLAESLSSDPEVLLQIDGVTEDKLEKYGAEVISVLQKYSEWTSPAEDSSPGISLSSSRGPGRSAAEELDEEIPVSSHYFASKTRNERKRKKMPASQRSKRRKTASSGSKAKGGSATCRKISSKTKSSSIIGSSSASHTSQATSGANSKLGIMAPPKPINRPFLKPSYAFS
Sequence of ATP-dependent DNA helicase Q1 (Homo sapiens) (P46063 whole entry, looked up): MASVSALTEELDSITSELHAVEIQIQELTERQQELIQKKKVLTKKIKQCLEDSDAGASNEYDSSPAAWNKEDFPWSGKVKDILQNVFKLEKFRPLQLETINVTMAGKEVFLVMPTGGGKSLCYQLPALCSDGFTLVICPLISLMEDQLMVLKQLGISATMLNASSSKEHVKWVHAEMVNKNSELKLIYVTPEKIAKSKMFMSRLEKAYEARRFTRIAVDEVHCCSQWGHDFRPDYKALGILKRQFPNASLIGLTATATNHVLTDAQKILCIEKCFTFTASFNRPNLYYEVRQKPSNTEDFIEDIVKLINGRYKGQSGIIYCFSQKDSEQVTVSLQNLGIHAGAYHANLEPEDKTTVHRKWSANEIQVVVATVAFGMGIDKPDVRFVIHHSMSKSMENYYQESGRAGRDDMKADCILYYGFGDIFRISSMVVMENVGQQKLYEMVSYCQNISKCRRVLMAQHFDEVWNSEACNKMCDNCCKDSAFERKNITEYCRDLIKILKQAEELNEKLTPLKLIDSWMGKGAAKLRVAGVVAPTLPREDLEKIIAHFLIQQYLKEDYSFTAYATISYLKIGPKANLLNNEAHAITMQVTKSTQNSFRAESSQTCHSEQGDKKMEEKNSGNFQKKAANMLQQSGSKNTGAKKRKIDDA

CN=C(N)NCCC[C@H](N)C(=O)O
not listed: [8] | [9] | [10]
inactive: all other assays above

NC(N)=NCc1cccc(I)c1
inactive: all assays above

CCOC(=O)[C@H](CCc1ccccc1)N[C@@H](C)C(=O)N1[C@H](C(=O)O)C[C@H]2CCCC[C@@H]21
not listed: [8] | [9] | [10]
inactive: all other assays above

CC(C)(C)NC[C@H](O)COc1nsnc1N1CCOCC1
not listed: [8] | [9] | [10]
inactive: all other assays above

CC(=O)OCC1=C(C(=O)O)N2C(=O)[C@@H](NC(=O)CSc3ccncc3)[C@H]2SC1
inactive: [9] | [10]
